Shown are actives, neighbours in structure and some others; about 1.4% of the full set was active somewhere.
uPA generation = blocks generation of uPA at the cell surface | hit rate 0.31% among 330,000 | cell surface uPA generation assay, qHTS | AID 540303 | Potency, µM (doses to about 38.3 µM), without a hit: at the top dose activity change, negative = inhibition, most hits filed as inhibitors; active = well fitted inhibition curve with a large enough effect; inconclusive = small, poorly fitted or top-dose-only effect; inactive = no such curve, though single readings can be large or run the other way; tested in mouse RAW 264.7 cells; note: potency is the fitted concentration of half-maximal effect; % is set by controls: 0 for no effect and ±100 for the full control effect; nearly all actives have a fitted effect of over 55% in size
Mm-Cpn inhibitor = M. maripaludis TRiC chaperonin inhibition | purified Mm-Cpn ATPase, ADP Transcreener TR-FRET | Potency, µM (doses to about 76.9 µM), without a hit: at the top dose activity, negative = inhibition, actives largely listed as inhibitors | hit rate 0.031% among 330,000 | AID 504842; note: potency is the fitted concentration of half-maximal effect; % is set by controls: 0 for no effect and ±100 for the full control effect; nearly all actives have a fitted effect of over 80% in size
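25 nM Mm-CPN + cpd, 10 min 37°C; + 10 uM ATP, 30 min 37°C; buffer 30 mM Tris pH 7.4, 100 mM KCl, 5 mM MgCl2, 1 mM DTT; Transcreener ADP HTRF detection 30 min RT.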
p53 reactivation = mutant p53 re-activation in reporter cells | H1299 p53-A138V BP100-luciferase reporter, luminescence, 24 h | hit rate 0.063% among 320,000 | Potency, µM (highest dose often 92.2 µM), for the others: top-dose activity change, positive = activation, usual class: activators; note: potency is the fitted concentration of half-maximal effect; % of control where 0% means no effect; nearly all actives have a fitted effect of over 45% in size
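p53-null H1299 cells stably carrying temperature-sensitive p53-A138V and a BP100-luciferase reporter were pinned with compounds (4-point, 1:5 series) and held 24 hrs at 37 deg C. Luminescence was read 10 min after detection reagent.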
S-ASM inh = blocks human secretory acid sphingomyelinase | Potency, µM (highest dose often 57.5 µM), for inactives: at the highest dose activity change, negative = inhibition, hits mostly inhibitors | hit rate 0.006% among 340,000 | P17405 | placental ASM, HMU-PC fluorogenic substrate, 60 min; note: potency is the fitted concentration of half-maximal effect
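Fluorogenic HMU-PC substrate (9 uM final) is turned over by placental ASM in 60 min at 37 C after a 10 min compound preincubation. Reaction ended by alkaline stop (pH 10), with fluorescence read at 386/447 nm.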
KCNH2 3.1 inh = blocks the human KCNH2 3.1 channel isoform; U2OS KCNH2 3.1, thallium flux FluxOr; active compounds read low; activity change, % (tested at about 1.8 µM); hit rate 0.95% among 340,000; AID 720553;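 active = maximum activity change below -70%; inconclusive = maximum activity change from -70% to -50%; inactive = maximum activity change above -50%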;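 note: thallium influx rate constant from kinetic fluorescence after stimulation buffer; % is set by controls: 0 for no effect and ±100 for the full control effect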
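Thallium flux read-out: FluxOr dye with Red40 quencher in HBSS/HEPES, 45 min at RT. Rate constants from kinetic reads were normalized to positive and negative DMSO controls. Cells: U2OS virally expressing the 3.1 isoform.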
hERG WT inh = inhibitors of human wildtype KCNH2 potassium channel; Q12809; U2OS, BacMam KCNH2, thallium flux FluxOr; active compounds read low; activity change, % at 1.84 µM; hit rate 0.37% among 340,000; AID 720551;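 active = maximum activity change below -70%; inconclusive = maximum activity change between -70% and -50%; inactive = maximum activity change above -50%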; note: % is set by controls: 0 for no effect and ±100 for the full control effect
Target sequence (Q12809 whole entry, looked up): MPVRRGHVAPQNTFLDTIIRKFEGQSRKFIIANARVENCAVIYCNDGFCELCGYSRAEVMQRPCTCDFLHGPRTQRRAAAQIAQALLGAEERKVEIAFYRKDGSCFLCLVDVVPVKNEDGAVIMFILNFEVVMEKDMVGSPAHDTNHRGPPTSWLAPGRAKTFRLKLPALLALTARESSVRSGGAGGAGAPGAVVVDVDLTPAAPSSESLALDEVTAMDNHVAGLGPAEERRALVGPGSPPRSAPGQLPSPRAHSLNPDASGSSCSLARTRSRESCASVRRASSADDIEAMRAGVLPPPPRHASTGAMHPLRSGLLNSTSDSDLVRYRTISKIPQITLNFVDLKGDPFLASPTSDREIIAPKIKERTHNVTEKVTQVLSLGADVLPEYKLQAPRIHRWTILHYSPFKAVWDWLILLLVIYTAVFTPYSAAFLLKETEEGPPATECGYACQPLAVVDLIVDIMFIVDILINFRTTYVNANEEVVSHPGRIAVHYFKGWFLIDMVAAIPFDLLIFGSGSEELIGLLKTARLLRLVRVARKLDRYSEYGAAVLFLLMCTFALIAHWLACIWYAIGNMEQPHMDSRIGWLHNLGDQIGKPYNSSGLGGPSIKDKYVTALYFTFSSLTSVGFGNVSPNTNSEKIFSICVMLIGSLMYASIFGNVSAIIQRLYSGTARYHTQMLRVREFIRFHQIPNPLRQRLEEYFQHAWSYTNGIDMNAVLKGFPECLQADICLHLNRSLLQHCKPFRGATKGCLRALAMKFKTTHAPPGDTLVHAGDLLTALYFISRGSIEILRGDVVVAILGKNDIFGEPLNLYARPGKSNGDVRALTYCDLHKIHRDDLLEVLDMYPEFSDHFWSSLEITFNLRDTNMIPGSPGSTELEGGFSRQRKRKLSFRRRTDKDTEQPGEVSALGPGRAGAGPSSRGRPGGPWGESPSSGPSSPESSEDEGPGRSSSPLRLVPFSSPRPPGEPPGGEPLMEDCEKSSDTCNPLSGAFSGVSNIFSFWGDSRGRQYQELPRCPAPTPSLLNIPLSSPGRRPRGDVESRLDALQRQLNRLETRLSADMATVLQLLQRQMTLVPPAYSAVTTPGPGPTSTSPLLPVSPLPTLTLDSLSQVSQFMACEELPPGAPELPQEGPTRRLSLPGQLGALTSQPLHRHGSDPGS
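U2OS cells were transduced with wild-type KCNH2 virus (2.03 x 10^8 / mL) for 4 h at room temperature, then cultured overnight at 37 C. Thallium flux was read with FluxOr dye. Rate constants were normalized to DMSO controls.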
* marks the source's active call; other numbers are inactive results; i = inactive; ? = inconclusive; · = no result given. Unless noted, calls come from the whole dose curve; as a rule, active = well fitted curve in the direction sought with a large enough effect; inconclusive = small, poorly fitted or top-dose-only effect, or another doubt; inactive = no such curve, though single readings can be large; an effect the other way counts as inactive or inconclusive.

SMILES | uPA generation | Mm-Cpn inhibitor | p53 reactivation | S-ASM inh | KCNH2 3.1 inh | hERG WT inh
CCOc1ccccc1OCCCC(=O)N1CCN(S(=O)(=O)c2ccccc2C#N)CC1 | · | · | · | · | 2 | -1
Cn1cc(CN2CCCC(C(=O)Nc3cccc(-n4cccn4)c3)C2)cn1 (stereo not given) | -3% | 0% | -2% | 0% | 5 | 6
COc1ccc(/C=N/Nc2nc(NCc3ccco3)nc(Nc3ccc(OC)cc3)n2)cc1 | -3% | -9% | -6% | -25% | -93* | -4
COc1ccc(C(=O)c2c3ccc([N+](=O)[O-])cc3[n+]([O-])n2CCCC(N)=O)cc1 | ? | -3% | 9% | -14% | 0 | -2
CN(CCCn1ccc(NC(=O)OCc2ccccc2)nc1=O)CCc1ccccn1 | · | · | · | · | -85* | -5
CC1CCCN(c2ncnc3c2cnn3-c2ccccc2)C1 (stereo not given) | ? | ? | -3% | -1% | -2 | 3
Cc1ncc(C[n+]2csc(CCOC(=O)CC34CC5CC(CC(C5)C3)C4)c2C)c(N)n1 | 20% | 1% | 0% | -4% | -127* | 5
CCOc1ccc(CN2CCCC(CO)(Cc3ccc(F)cc3)C2)cc1 (stereo not given) | 0% | 0% | -66% | 1% | -97* | -33
Cc1nn2c(N3CCN(CCO)CC3)c3c(nc2c1-c1ccccc1)CCCC3 | 17% | -2% | -7% | 15% | -94* | 2
CCCCCCN(C(=O)CCl)c1ccccc1 | 2.5µM* | -1% | -12% | -2% | 2 | -22
O=C(N/N=C\c1ccc(CNS(=O)(=O)c2ccccc2)o1)C(=O)Nc1ccc(F)cc1 | -6% | 1% | 9% | -1% | -25 | 7
O=S(=O)(c1ccc(S(=O)(=O)N2CCN(Cc3ccccc3)CC2)cc1)N1CCOCC1 | · | 0% | 15% | · | · | ·
CC1(C)CC(Nc2ccc(C(F)(F)F)cc2[N+](=O)[O-])CC(C)(C)N1 | 5% | 3% | -1% | -18% | -22 | 46
O=c1oc2ccccc2cc1-c1nc2c(s1)CCCC2 | · | 1% | 113% | i | -87* | 1
O=C(Nc1ccc2c(c1)CCC2)C1CCN(c2c3c(nc4ncnn24)CCC3)CC1 | · | 0% | -2% | -11% | 27 | 2
Cc1ccc(-c2cc(C(=O)NN=C3CCCC3)c3ccccc3n2)cc1 | 1% | 0% | -1% | -2% | 16 | -197*
COCCN(CC1CCCN(C2Cc3ccccc3C2)C1)C(=O)CCC(C)=O (stereo not given) | -7% | -2% | · | 3% | -16 | 36
CCCCn1c(N)c(N(CCOC)C(=O)C2CCN(S(=O)(=O)c3ccccc3)CC2)c(=O)[nH]c1=O | 7% | -1% | -1% | · | 2 | 4
CN1CCN(C(c2ccccc2)c2ccccc2)CC1 | -11% | -1% | -2% | -5% | 7 | 1
CC(O)CC(=O)O (stereo not given) | 12% | 0% | 0% | 3% | 4 | 3
CCOc1ccc(S(=O)(=O)N2CCC(C(=O)OC(C)C(=O)N3CCOCC3)CC2)cc1 (stereo not given) | 4% | 1% | -1% | 1% | 7 | -10
CC(=O)Oc1ccc(N(C(C)=O)S(=O)(=O)c2ccc3ccccc3c2)cc1 | -10% | -4% | -4% | -1% | -8 | 3
Cc1cc(C)n(-c2nc(SCCN(C)C)c3c4c(sc3n2)COC(C)(C)C4)n1 | · | 0% | -4% | 0% | -137* | ?
Cc1ccc(NC(=O)CN2CCN(C(=O)C3CC3)CC2)c(F)c1 | · | · | · | · | -16 | -11
Clc1ccc(Nc2nc3cccnc3s2)cc1 | -1% | 1% | ? | 1% | 7 | -9
SMILES | uPA generation | Mm-Cpn inhibitor | p53 reactivation | S-ASM inh | KCNH2 3.1 inh | hERG WT inh
COC(=O)c1c(-c2ccc(OC)cc2)sc2cc(OC)c(OC)cc12 | -1% | ? | 0% | 114% | -43 | -11
C[C@@H]1CN([C@H](C)CO)C(=O)CCCn2nncc2CO[C@H]1CN(C)S(=O)(=O)c1ccc(Oc2ccccc2)nc1 | · | · | · | · | 5 | 27
CC1CCCN(c2ncnc3c2cnn3-c2ccc(Cl)cc2)C1 (stereo not given) | 2.2µM* | 0% | -9% | -6% | -7 | 3
NC(=O)CSc1nnc(Cc2ccc3c(c2)OCO3)n1C1CCCCC1 | · | 0% | -5% | 5% | -77* | 0
O=C(O)Cc1ccc(NS(=O)(=O)c2ccc3c(c2)OCCO3)cc1 | · | · | · | · | 17 | 10
CCN(CC)S(=O)(=O)c1ccc(N2CCOCC2)c(NC(=O)c2ccc(=O)[nH]c2)c1 | 1% | -1% | -4% | -1% | 13 | 2
Clc1ccc(CN2C3=NCCCN3c3ccccc32)cc1Cl | -9% | -1% | -2% | -2% | -104* | -85*
O=C1CCN(Cc2ccc(O)cc2)CCN1[C@H](CO)c1ccccc1 | -2% | -1% | 11% | -1% | -118* | -3
Cc1cccc(C)c1NC(=O)C(=O)c1cn(C)c2ccccc12 | 2% | 56µM* | 2% | -2% | 3 | -19
Nc1nc(N2CCN(C(=O)c3ccco3)CC2)nc2ccc(Br)cc12 | -23% | ? | 5% | 110% | -89* | ·
Cc1nn(C2CCS(=O)(=O)C2)c(C)c1CN(C)C(=O)c1ccccc1 (stereo not given) | 11% | 1% | ? | 1% | -2 | -2
O=C(NC1CCN(Cc2ccc3ccccc3c2)CC1)c1ccccc1 | -3% | 2% | -5% | 2% | -79* | 1
COc1ccc(C(CNC(=O)c2cccc(S(=O)(=O)N3CCCc4ccccc43)c2)N(C)C)cc1 (stereo not given) | -8% | · | · | 1% | -74* | -18
COc1cc2oc(=O)ccc2cc1-c1c(OC)ccc2ccc(=O)oc12 | 8.9µM* | -1% | -7% | 4% | 7 | -7
COc1ccc(C2=NN(C(=O)CN3CCCCC3)C(c3ccc(C)cc3)C2)cc1 (stereo not given) | -6% | -2% | -1% | -2% | -3 | 5
Cc1ccc(CNCc2cc(Cl)ccc2O)cc1 | 3% | -1% | 9% | 5% | -7 | 2
CCCn1c(N)c(C(=O)CN(C)CC(=O)Nc2cccc(F)c2)c(=O)[nH]c1=O | 4% | 2% | -2% | 1% | -79* | -20
CCn1nnnc1-c1ccc(OC)c(S(=O)(=O)Nc2ccccc2OC)c1 | · | · | · | · | -2 | -78*
CC(=O)N1c2ccc(S(=O)(=O)NCCC(=O)NCc3ccc(F)cc3)cc2CC1C (stereo not given) | 10% | 2% | 1% | 5% | 4 | -10
O=C(Cn1cnc([N+](=O)[O-])c1)Nc1ccccc1C(F)(F)F | 4% | 1% | 12% | 2% | 20 | -74*
CCN(CCCNC(=O)CCn1c(=S)[nH]c2cc3c(cc2c1=O)OCO3)c1cccc(C)c1 | 4% | -2% | -2% | 2% | -3 | 3
COc1ccc(CC(=O)OCC(=O)c2ccc(F)cc2)cc1 | -2% | 2% | -3% | 0% | -10 | -11
COc1ccc2c(c1)C(=O)CC(c1ccccc1F)O2 (stereo not given) | -9% | -3% | 10% | 156% | -3 | 2
O=C(Nc1nc2ccccc2[nH]1)c1ccc(F)cc1 | · | 0% | 18% | 0% | -97* | 5
